Over roughly 33,000 sequences, “E-score (-0.5 to 0.5)” has its median near -0.012; the highest 2% begin near 0.27. Many of the other results were omitted from the sample, so the highest values are more common in it than they were.
Target: T1, Vhr1 (UniProt P40522)
T1 sequence: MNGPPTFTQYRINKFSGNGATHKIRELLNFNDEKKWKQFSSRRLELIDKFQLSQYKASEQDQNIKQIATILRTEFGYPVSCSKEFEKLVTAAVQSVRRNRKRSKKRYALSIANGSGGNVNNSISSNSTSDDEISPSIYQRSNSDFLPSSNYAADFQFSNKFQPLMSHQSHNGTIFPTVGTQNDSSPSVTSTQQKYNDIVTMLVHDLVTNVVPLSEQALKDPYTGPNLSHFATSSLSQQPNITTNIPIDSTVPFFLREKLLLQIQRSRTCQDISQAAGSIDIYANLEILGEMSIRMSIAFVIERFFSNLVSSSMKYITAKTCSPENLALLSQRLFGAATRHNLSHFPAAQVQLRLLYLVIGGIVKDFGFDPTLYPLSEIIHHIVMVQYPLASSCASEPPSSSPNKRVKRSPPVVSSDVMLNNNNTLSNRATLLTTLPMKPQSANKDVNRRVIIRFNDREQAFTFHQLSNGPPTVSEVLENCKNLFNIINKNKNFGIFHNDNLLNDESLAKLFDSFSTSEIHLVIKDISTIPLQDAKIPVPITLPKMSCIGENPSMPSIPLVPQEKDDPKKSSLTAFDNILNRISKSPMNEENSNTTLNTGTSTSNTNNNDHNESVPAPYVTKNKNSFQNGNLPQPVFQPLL
Experiment: PBM E-score (8-mer binding enrichment) (E-score (-0.5 to 0.5)); higher = stronger / more preferred TF binding
Details: protein concentration: 200 nM; construct: GST-full length
Procedure: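 Universal 'all 10-mer' protein binding microarrays (Agilent AMADID 015681) probed with GST-tagged S. cerevisiae TFs (full-length or DBD) made by in vitro transcription/translation (PURExpress), about 100-200 nM. Bound TF was detected with fluorescent anti-GST. Each ungapped 8-mer (which stands for itself and its reverse complement) is scored by the PBM enrichment score (E-score), a modified Wilcoxon-Mann-Whitney statistic from -0.5 to +0.5, computed with the Universal PBM Analysis Suite. Scale: above 0.35 generally sequence-specific binding.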

Row | Sequence | PBM E-score
1 | AGTTTTTC | -0.152
2 | CGTCATTA | -0.122
3 | GACCCACA | 0.284
4 | ACGACTCA | 0.445
5 | GTGAGCCA | 0.355
6 | CACTGATA | 0.0775
7 | ACCGATGA | 0.00055
8 | CCGAATCG | 0.101
9 | CGACTACG | 0.188
10 | GGACTCAA | 0.143
11 | GAACCTGA | 0.0239
12 | AGAACACT | 0.108
13 | CAACTCCG | -0.0132
14 | ACTAGGCT | 0.154
15 | TACTCGGA | 0.126
16 | GCGCTAAA | -0.142
17 | GGTGACGA | 0.113
18 | ATTGACTA | 0.236
19 | CGGGGTCC | -0.227
20 | ATTGAGAA | 0.113
21 | ACGAGTAG | 0.0242
22 | GCCATGAA | 0.0605
23 | CGCCTATA | -0.135
24 | ATGTGCGC | -0.0331
25 | ACGATTAG | 0.045

Row | Sequence | PBM E-score
26 | GTAGCTCA | 0.0143
27 | AGTCGGAA | 0.293
28 | CCGCAGTC | 0.274
29 | GCGACTAC | 0.341
30 | AGTCAGAT | 0.27
31 | GTTCTAAA | -0.164
32 | GGCTCAAC | -0.199
33 | CCTATTAG | -0.167
34 | CAGTCATA | 0.291
35 | CAAGTAAG | -0.123
36 | TAGTTATA | 0.00574
37 | AGTCAAGG | 0.196
38 | ACCTACGT | -0.0787
39 | ACTCTTTC | -0.172
40 | CTAAAGAG | -0.0856
41 | CTGATTCC | 0.261
42 | GTCTTCAC | -0.058
43 | ACGAGTCC | 0.0781
44 | ATACTGTC | 0.137
45 | ATCACACA | 0.282
46 | CGTGAGTA | 0.21
47 | AGTCGCGG | 0.351
48 | ATCACACC | 0.288
49 | AAAATCAT | 0.151
50 | AGCGCAAT | -0.0761

Row | Sequence | PBM E-score
51 | ATAGGGCG | -0.0674
52 | AATCACAA | 0.187
53 | CGAACCAG | 0.0659
54 | GGTCAGCA | 0.15
55 | ATGATTAA | 0.264
56 | ACCCAGCT | 0.0775
57 | GTGGCTTA | -0.111
58 | ATAATATA | 0.3
59 | CTCGACTA | 0.163
60 | ATCTGATA | 0.0202
61 | AGAAGCGC | 0.16
62 | ACGTCCAT | -0.123
63 | CGAAACCC | -0.0543
64 | GGGCTTCA | -0.00484
65 | ACTTAGAC | -0.127
66 | AGTATGAA | 0.203
67 | AGGACTTA | -0.0181
68 | TAGTAATA | 0.191
69 | ACTCCCTG | 0.276
70 | AAGACTAG | -0.209
71 | AATGACTA | 0.353
72 | GAATTTCC | -0.0327
73 | ACTCATAC | 0.284
74 | AGACCTGC | -0.147
75 | GATACACC | 0.197

Row | Sequence | PBM E-score
76 | CGTGAGCC | 0.0956
77 | CACAGCCC | -0.0755
78 | CGCGGGAA | 0.105
79 | ATTGATTC | 0.171
80 | CTGCATCC | -0.157
81 | CGTCATTC | 0.177
82 | AAGCCACT | -0.0197
83 | CCAGCGAG | 0.181
84 | AGCCATTG | 0.172
85 | AACTGAGG | -0.0666
86 | CGCACACA | 0.134
87 | CCGCAGTA | 0.0424
88 | CCCAACCC | 0.118
89 | CCTCATGA | 0.0599
90 | ACTCAGCC | 0.151
91 | AATCAAGT | 0.174
92 | CCTCACGC | 0.0696
93 | ATGTGTGA | 0.29
94 | AAAGATGC | -0.193
95 | GTGGAGAA | -0.13
96 | AATGACAC | 0.0353
97 | ACGACTAT | 0.195
98 | ATGTCAGC | 0.072
99 | CGTCAACG | -0.0358
100 | TATATATA | 0.318

Row | Sequence | PBM E-score
101 | CTCACCGA | 0.183
102 | GACTCAGA | 0.308
103 | ACGCGCGC | 0.107
104 | GGTCGGCA | -0.138
105 | ACCGCCCG | -0.058
106 | GCACCTCC | -0.136
107 | AGCCATGA | 0.228
108 | CCTCCCCA | 0.28
109 | GTGCGATA | 0.0799
110 | CACTACAC | 0.163
111 | AGGAGTGG | 0.0494
112 | CTTGCGGC | -0.0654
113 | TCGAGTCA | 0.399
114 | ACACTATC | 0.151
115 | ATTCACGC | 0.117
116 | GATATGCA | -0.0288
117 | TGATTCCA | 0.364
118 | GGTAATCA | 0.288
119 | CAGTCCGA | 0.126
120 | AGGCAAGG | -0.292
121 | CATATATA | 0.256
122 | ACCCACAG | 0.157
123 | GAAGTCAC | 0.269
124 | TCATGAGA | 0.101
125 | GATGACTA | 0.447

Row | Sequence | PBM E-score
126 | CTAAGCCA | -0.0787
127 | ACCCTAAT | -0.0655
128 | GATTTCCA | 0.0482
129 | GACTAACA | 0.354
130 | TATAAGCA | 0.00418
131 | AACACACA | 0.33
132 | ACAGTTCC | -0.00019
133 | CGAAGTCA | 0.203
134 | ATCCCCGC | 0.129
135 | AACCGCGT | 0.0481
136 | ATTGACTC | 0.3
137 | ATAAAACA | -0.125
138 | AGAATCCT | -0.231
139 | AGTAGTTA | 0.0583
140 | ATGATTTC | 0.249
141 | AATATATG | 0.19
142 | ACTCTTAC | 0.163
143 | AGTCATTC | 0.384
144 | ATCATGGA | 0.22
145 | GGGCTTAC | -0.00595
146 | AAGTCAAA | 0.00983
147 | ATGGATCC | 0.144
148 | AGCATCAG | 0.0568
149 | TAAAGCAA | -0.0681
150 | GCAATTCC | -0.163

Row | Sequence | PBM E-score
151 | CGGAATAA | -0.0766
152 | ACATGCCA | 0.0538
153 | CGGCTCGC | 0.0809
154 | ATAGGAGA | -0.00333
155 | CAGAAGAG | -0.189
156 | GTTAGTCA | 0.43
157 | CGGAGTAC | 0.0632
158 | GAATCAGA | 0.319
159 | ACGGAGTA | 0.0079
160 | TCGCTGAA | 0.0432
161 | CGATGGGA | -0.0641
162 | AAGCAAGT | -0.0526
163 | AGACACAT | 0.0642
164 | AATACCTC | 0.0406
165 | ATTATACG | 0.303
166 | CCTCACCG | 0.113
167 | AATTCTTC | -0.211
168 | GCCGCGGC | 0.237
169 | AGTAATCA | 0.303
170 | ACGACAAA | 0.092
171 | AGTCAGCC | 0.402
172 | CCGAATCC | 0.0952
173 | GACACACA | 0.298
174 | CCCGACCC | 0.123
175 | GCGAGCAA | -0.12

Row | Sequence | PBM E-score
176 | ATCACAGC | 0.182
177 | CGTAGTCA | 0.372
178 | GTGGGTGA | 0.331
179 | AGGATGGC | 0.124
180 | GGATATGA | 0.289
181 | GACCCGCA | 0.109
182 | GGAAAGCC | -0.0802
183 | AGACTCAT | 0.353
184 | GAGTGCGC | -0.0251
185 | CGTCACAG | 0.152
186 | CTTGATTC | 0.214
187 | ATCATTAA | 0.0987
188 | ATGTGTGG | 0.08
189 | ATATACTA | 0.257
190 | CGCGACTC | 0.449
191 | AAGTCAGA | 0.0614
192 | ATGGGTGC | 0.0292
193 | ACACACGG | 0.155
194 | CAGTATCC | 0.124
195 | AGTAGTAG | 0.0116
196 | GCCTTAGA | -0.114
197 | AACACCGA | 0.108
198 | GCGGGTCC | -0.00354
199 | AGTCGGCC | 0.278
200 | TACGGCGA | 0.0569

Row | Sequence | PBM E-score
201 | CCTGAGCC | 0.115
202 | AGTGAGTG | 0.00138
203 | ATGCTCAG | 0.141
204 | CGTACTCA | 0.283
205 | CCCGCCGA | 0.00185
206 | AACACCAC | 0.0462
207 | ATATTATC | 0.0882
208 | ATGTAGCG | -0.0682
209 | CCGCTAGC | -0.266
210 | CGTCACTA | 0.0865
211 | GACCCAAA | 0.0473
212 | CTTGGCCA | -0.0546
213 | CCCCGCTA | -0.0924
214 | ATACTACG | -0.0642
215 | AGGACTAA | 0.054
216 | GAGACACA | 0.14
217 | GACGAGAC | -0.0155
218 | AATTGTTA | -0.0275
219 | GAATCATC | 0.437
